# Laboratory results as given in PubChem BioAssay (Tox21).
# A number with no mark means an inactive call. Inconclusive results are not listed. A call without a number means that no potency is given here. The source made the active and inactive calls. Calls come from the whole dose curve.
# Tests used:
# [1] = molecular target: Acetylcholinesterase (Homo sapiens) (UniProt P22303); experiment: Acetylcholinesterase (AChE) small molecule antagonists: colormetric cell-based qHTS assay (AID 1347395); note: nearly all actives have a fitted effect of over 30% in size; note: potency is the fitted concentration of half-maximal effect
# Procedure, shortened: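 In this cell-based qHTS, attached SH-SY5Y cells were treated with test chemicals for 30 min, after which acetylthiocholine hydrolysis was followed by DTNB colour development over 90 min at 37 C.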
# [2] = molecular target: Acetylcholinesterase (Homo sapiens) (UniProt P22303); experiment: Acetylcholinesterase (AChE) small molecule antagonists: enzyme-based qHTS assay (AID 1347397); details: Potency: AChE enzyme activity inhibition; outcome: AChE enzyme activity inhibition; note: nearly all actives have a fitted effect of over 55% in size; note: potency is the fitted concentration of half-maximal effect
# Procedure, shortened: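 Recombinant human AChE, dispensed at 50 mU/mL, was preincubated with Tox21 10K compounds or DMSO vehicle for 30 min at room temperature. DTNB plus acetylthiocholine was then added, and thiocholine was measured colorimetrically after a further 10 min.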
# [3] = molecular target: Acetylcholinesterase (Homo sapiens) (UniProt P22303); experiment: Acetylcholinesterase (AChE) small molecule antagonists: fluorescence cell-based qHTS assay (AID 1347398); details: Potency: AChE activity; outcome: AChE activity; note: nearly all actives have a fitted effect of over 50% in size; note: potency is the fitted concentration of half-maximal effect
# Procedure, shortened: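 Human SH-SY5Y cells were plated overnight at 37 C, exposed to compound for 30 min at 37 C, 5% CO2, then given acetylthiocholine plus Thiolite Green for 40 min at room temperature; thiocholine fluorescence (Ex/Em 490/520 nm) reports endogenous AChE activity.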
# [4] = molecular target: Acetylcholinesterase (Homo sapiens) (UniProt P22303); experiment: Acetylcholinesterase (AChE) small molecule antagonists: enzyme-based qHTS assay with human liver microsomes (AID 1347399); details: Potency: qHTS inhibition; outcome: qHTS inhibition; note: nearly all actives have a fitted effect of over 60% in size
# Procedure, shortened: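 Recombinant human AChE (50 mU/mL in the enzyme mix) and human liver microsomes (0.25 mg/mL final) were preincubated with compound and NADPH (0.25 mg/mL final) for 30 min at 37 C. Acetylthiocholine/DTNB was then added; thiocholine was read colorimetrically after 10 min at room temperature.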
# Acetylcholinesterase (Homo sapiens), sequence (P22303 whole entry, looked up): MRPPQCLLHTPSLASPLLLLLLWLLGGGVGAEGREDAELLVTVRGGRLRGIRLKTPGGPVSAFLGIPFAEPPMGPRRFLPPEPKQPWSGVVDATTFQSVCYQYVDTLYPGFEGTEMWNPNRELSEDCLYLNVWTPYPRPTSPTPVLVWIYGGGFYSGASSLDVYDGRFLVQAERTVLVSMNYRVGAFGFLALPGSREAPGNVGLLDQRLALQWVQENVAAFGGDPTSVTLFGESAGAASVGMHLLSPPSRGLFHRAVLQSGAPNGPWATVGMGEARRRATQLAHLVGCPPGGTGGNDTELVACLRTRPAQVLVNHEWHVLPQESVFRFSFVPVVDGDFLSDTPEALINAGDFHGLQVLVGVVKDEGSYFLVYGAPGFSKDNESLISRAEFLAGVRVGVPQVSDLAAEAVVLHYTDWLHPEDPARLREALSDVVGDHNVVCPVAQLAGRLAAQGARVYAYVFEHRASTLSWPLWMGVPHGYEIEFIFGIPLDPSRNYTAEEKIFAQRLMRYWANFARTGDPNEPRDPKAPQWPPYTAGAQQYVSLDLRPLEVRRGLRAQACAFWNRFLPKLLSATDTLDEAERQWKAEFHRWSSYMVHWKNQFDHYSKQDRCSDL
Compound,Potency [1],Potency [2],Potency [3],Potency [4],"activity, negative = inhibition [1]","activity change, negative = inhibition [2]","activity change, negative = inhibition [3]","activity change, negative = inhibition [4]"
CCN(CC)CCOc1ccc(Cc2ccccc2)cc1,inactive,inactive,inactive,inactive,–,–,–,–
CC(=O)N(c1onc(C)c1C)S(=O)(=O)c1ccc(N)cc1,inactive,inactive,inactive,inactive,–,–,–,–
CCc1ccc(C=O)cc1,inactive,inactive,inactive,inactive,–,–,–,–
NC(=O)Nc1ccc(Cl)c(Cl)c1,inactive,inactive,inactive,inactive,–,–,–,–
CCCCOc1ccc(OCCCN2CCOCC2)cc1,inactive,inactive,inactive,inactive,–,–,–,–
C=CC(C)(CCC=C(C)C)OC(=O)C(C)C (centres undefined),inactive,inactive,inactive,inactive,–,–,–,–
Cc1cc(C)cc([N+](=O)[O-])c1,inactive,inactive,inactive,inactive,–,–,–,–
C/C(=C\C(C)CC(C)CC(C)C)C1CC(=O)OC1=O (centres undefined),inactive,inactive,inactive,inactive,–,–,–,–
COC(=O)C(C)=O,inactive,inactive,inactive,inactive,–,–,–,–
O=C(O)[C@H](O)c1ccccc1,inactive,inactive,inactive,inactive,–,–,–,–
O=c1c(-c2ccccc2)c1-c1ccccc1,inactive,inactive,inactive,inactive,–,–,–,–
CC1CN(c2cc3c(cc2F)c(=O)c(C(=O)O)cn3-c2ccc(F)cc2F)CCN1 (centres undefined),–,–,–,–,1.81% [at 10.5 µM],0.0761% [at 10.5 µM],3.28% [at 10.5 µM],5% [at 10.5 µM]
CCN(CC)C(=O)N(CC)CC,inactive,inactive,inactive,inactive,–,–,–,–
CN1CCCN=C1COC(=O)C(O)(c1ccccc1)C1CCCCC1 (centres undefined),inactive,inactive,inactive,inactive,–,–,–,–
CCCCCCCCCCCCN(CCCCCCCCCCCC)CCCCCCCCCCCC,inactive,inactive,inactive,inactive,–,–,–,–
Cc1ccc(Cl)c(OCC(O)CNC(C)(C)C)c1 (centres undefined),inactive,inactive,inactive,inactive,–,–,–,–
CCOC(OCC)C(=O)c1ccccc1,inactive,inactive,inactive,inactive,–,–,–,–
Cn1cnc2ncnc(N)c21,inactive,inactive,inactive,inactive,–,–,–,–

Compound,Potency [1],Potency [2],Potency [3],Potency [4],"activity, negative = inhibition [1]","activity change, negative = inhibition [2]","activity change, negative = inhibition [3]","activity change, negative = inhibition [4]"
CCOC(=O)[C@@](C)(N)Cc1ccc(O)c(O)c1,inactive,inactive,inactive,inactive,–,–,–,–
Cc1ccc2c(c1[N+](=O)[O-])C(=O)c1ccccc1C2=O,781 nM (active),1390 nM (active),392 nM (active),inactive,–,–,–,–
Cc1ccccc1N1C(=O)c2cc(S(N)(=O)=O)c(Cl)cc2NC1C (centres undefined),inactive,inactive,inactive,inactive,–,–,–,–
CCCC(=O)O[C@]1(C(=O)COC(=O)CC)CC[C@H]2[C@@H]3CCC4=CC(=O)CC[C@]4(C)[C@H]3[C@@H](O)C[C@@]21C,–,–,–,–,0.0881% [at 23.6 µM],0.139% [at 23.6 µM],1.87% [at 23.8 µM],-1.51% [at 23.6 µM]
O=CN1CCOCC1,inactive,inactive,inactive,inactive,–,–,–,–
C=CCN1CCc2nc(N)sc2CC1,inactive,inactive,inactive,inactive,–,–,–,–
CC(C)(C)c1cc(CCC(=O)NN)cc(C(C)(C)C)c1O,inactive,inactive,inactive,inactive,–,–,–,–
S=C(SSSSSSC(=S)N1CCCCC1)N1CCCCC1,–,–,–,–,-0.568% [at 23.6 µM],0.13% [at 23.6 µM],-3% [at 23.8 µM],-2.6% [at 23.6 µM]
CC1CNCC(C)O1 (centres undefined),inactive,inactive,inactive,inactive,–,–,–,–
CCOC(=O)c1ccccc1OC,inactive,inactive,inactive,inactive,–,–,–,–
Cc1ccc(N(CCO)CCO)cc1,inactive,inactive,inactive,inactive,–,–,–,–
CN(C)C(=O)Nc1ccccc1,inactive,inactive,inactive,inactive,–,–,–,–
COC(=O)C1=C(C)NC(C)=C(C(=O)O[C@@H]2CCCN(Cc3ccccc3)C2)[C@@H]1c1cccc([N+](=O)[O-])c1,inactive,inactive,inactive,inactive,–,–,–,–
OC(CCN1CCCCC1)(c1ccccc1)C1CC2C=CC1C2 (centres undefined),inactive,inactive,inactive,inactive,–,–,–,–
CCCCOCCOC(=O)COc1ccc(Cl)cc1Cl,inactive,inactive,inactive,inactive,–,–,–,–
Nc1ccccc1S(=O)(=O)c1ccccc1,inactive,inactive,inactive,inactive,–,–,–,–
CCCCC1CCCCC(=O)O1 (centres undefined),inactive,inactive,inactive,inactive,–,–,–,–
OCc1ccccn1,inactive,inactive,inactive,inactive,–,–,–,–
